Dicer inh – blocks human Dicer maturation of pre-miR-21; Q9UPY3; cat-ELCCA pre-miR-21 Dicer processing, chemiluminescence; active compounds read high; z-score at 25 µM; 47,000 compounds, 6% hits; in the data active = z-score above about 3, passing the limit was not always enough;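 note: higher signal means more uncleaved substrate so more Dicer inhibition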
A number is an active result; . = inactive. The sample as a whole holds a higher share of hits than the screen did.

SMILES	Dicer inh
NNC(=S)NC1CCCCCCCCCCC1	.
C=CCN1C(=O)C(O)(CC(=O)c2c(C)cc(C)cc2C)c2ccccc21 (stereo not drawn)	.
COc1ccc(OCCn2c(C)nc3ccccc32)cc1	.
O=C(CC1(O)C(=O)Nc2ccccc21)c1cccc2ccccc12 (stereo not drawn)	5.2
O=C(Nc1ccc(Cl)cc1)Nc1csc([N+](=O)[O-])c1	.
Cc1ccc(/C=N/n2cnc3sc(-c4ccccc4)cc3c2=O)o1	.
COC(=O)c1ccc(C2Oc3c(OC)cccc3C3CC(c4ccccc4O)=NN32)cc1 (stereo not drawn)	.
FC(F)(F)c1cccc(NC(=S)Nc2ccccc2C(F)(F)F)c1	.
COc1ccccc1NC(=O)Nc1sccc1-c1nc2ccccc2s1	.
O=C(c1ccccc1)c1cccc(N=Cc2c(O)[nH]c(=O)[nH]c2=O)c1	.
CCOC(=O)c1cnc2c(ccc3[nH]snc32)c1=O	.
CC(C)(C)NS(=O)(=O)c1ccc2c(c1)Cc1cc(S(=O)(=O)NC(C)(C)C)ccc1-2	.
COc1ccc(-c2nnc(N3CCOCC3)c3ccccc23)cc1	.
CCCCc1c(O)nc(SC)[nH]c1=O	.
CC1(C)CC(=O)C(C(C2=C(O)CC(C)(C)CC2=O)c2cccc(O)c2O)C(=O)C1 (stereo not drawn)	4.26
CCOC(=O)C(=CNNS(=O)(=O)c1cc(C(F)(F)F)cc(C(F)(F)F)c1)C(=O)OCC	.
Nc1ccc(C(=O)O)c2c(C(=O)O)cccc12	.
Cc1ccc(C(=O)/C=C/Sc2ccccn2)cc1	.
O=C(O)CCCNS(=O)(=O)c1ccc(Br)cc1	.
N=c1c[n+](N2CCOCC2)[n-]o1	.
Cc1cc(Br)ccc1NC(=O)C1Sc2nnc(C)n2NC1c1ccccc1 (stereo not drawn)	.
c1ccc(-c2cc(-c3ccccc3)on2)cc1	.
COc1ccc(/C(O)=C2\C(=O)C(=O)N(CCN3CCNCC3)C2c2ccc(OC)cc2)cc1 (stereo not drawn)	.
Cc1ccc(C(=O)N2CCN(c3ncnc4cc(-c5ccc(C(C)(C)C)cc5)sc34)CC2)cc1	.
CC1=NN(c2cccc(C(=O)O)c2)C(=O)C1	.
SMILES	Dicer inh
Cc1ccc(C)c(NS(=O)(=O)c2ccc3c4c(cccc24)C(=O)S3)c1	3.7
Cc1ccc2[nH]c3c(N4CCCCC4)ncnc3c2c1	.
Cc1ccc(C2Nn3c(C)nnc3SC2C(=O)Nc2ccc(C)cc2Br)cc1 (stereo not drawn)	.
CCOC(=O)C1=C(C)Nc2nnnn2C1c1ccc(OCc2ccccc2)c(OCC)c1 (stereo not drawn)	.
COc1ccccc1Nc1nc(C)cs1	.
Nc1ccc(Nc2ccc(N)cc2S(=O)(=O)O)cc1	44
CCOC(=O)CNC(=O)CSc1nnc(C)s1	.
CC1=CCCC(C)(C)C1/C=C(\C)C(=O)/C=C/c1cccs1 (stereo not drawn)	.
Cc1ccc(-c2cc(C(F)(F)F)c(C#N)c(SCC(=O)O)n2)cc1	.
Cn1c(=O)c2c(nc(-n3ccnc3)n2Cc2ccc(F)cc2)n(C)c1=O	.
COC(=O)C1=C(Nc2ccccc2NS(=O)(=O)c2ccc(C(F)(F)F)cc2Cl)CSC1	.
c1ccc(CNc2nc3ccccc3n2CCN2CCOCC2)nc1	5.4
O=C(Nc1ccc(OC(F)(F)F)cc1)Nc1sccc1-c1nc2ccccc2s1	.
CSc1nc2cc(-c3ccc(Cl)cc3)nn2c(N)c1C#N	.
Cc1cccc2[nH]c(-c3ccccc3)nc12	.
Cn1nc(-c2ccc(Cl)cc2)cc1NS(=O)(=O)c1ccc(F)cc1	.
O=C(CC1(O)C(=O)Nc2ccc(Br)cc21)c1ccc2ccccc2c1 (stereo not drawn)	.
CCC(=O)Nc1cccc2c(NC(=O)CC)cccc12	.
COc1ccc(Nc2ccnc3ccccc23)cc1	3.6
Cc1cccc(-c2[nH]ncc2-c2ccc3ncccc3n2)n1	.
O=C(c1cccnc1)N(c1ccc2oc(=O)sc2c1)S(=O)(=O)c1ccc(F)cc1	11
O=C1CC(=O)CC(c2ccc(Cl)c(Cl)c2)C1	.
Cc1cc(NC(=S)NC(C)(C)C)ccc1Br	.
NC1(C(=O)O)CC1	.
COc1ccc(Br)cc1[C@@H]1Nc2ccc(C(=O)O)cc2[C@@H]2C=CC[C@@H]21	.
SMILES	Dicer inh
Cc1ccc(C(=O)NNc2ncnc3cc(-c4ccc(C(C)(C)C)cc4)sc23)cc1	6.2
Cc1ccc(/C(O)=C2\C(=O)C(=O)N(CCCN3CCOCC3)C2c2ccco2)cc1 (stereo not drawn)	3.3
O=C(Nc1ncccc1OCc1ccc(Cl)c(Cl)c1)c1cc(Cl)cc(Cl)c1	.
Cc1ccc(C(CC(=O)c2ccco2)SCCO)cc1 (stereo not drawn)	.
Cc1c(-c2ccccc2)c(=O)n(C)c2c1c(=O)n(-c1ccccc1)c(=O)n2-c1ccccc1	.
CCOC(=O)c1cnn(-c2ccccc2)c1N	.
CN(C)c1ccc(CNc2nc3ccccc3n2C)cc1	.
COc1ccc(C2OCC3(COC(C)=O)C(C)C=C(C)C2C3C)cc1 (stereo not drawn)	.
O=C(O)CCCCCNc1nc(-c2ccccc2)nc2ccccc12	.
Nc1ccc(S(=O)(=O)NCc2ccco2)cc1	.
NC(C(=O)N[C@@H]1C(=O)N2C(C(=O)O)=C(Cl)CS[C@H]12)c1ccccc1 (stereo partly drawn)	.
CCOC(=O)CCc1ccc2c(c1)NC(c1ccc([N+](=O)[O-])s1)O2 (stereo not drawn)	.
COc1ccccc1CNc1nc2ccccc2n1CCN1CCOCC1	6.2
FC(F)(F)c1cc(-c2ccc3c(c2)OCO3)n[nH]1	.
CC(C)(C)OC(=O)NC1(C(=O)O)CC1	.
CCOC(=O)c1nc2sc3c(c2c(=O)[nH]1)CCCC3	.
O=C1CC(NCCc2ccc(Cl)cc2)C(=O)N1c1ccc(Br)cc1 (stereo not drawn)	4.59
CN(C)c1nc(-c2cccs2)cc(C(F)(F)F)c1C#N	.
COc1ccc(-c2c(N)n(Cc3ccccc3)c(=O)c3cc([N+](=O)[O-])ccc23)cc1OC	.
O=[N+]([O-])c1ccc(Sc2c(-c3ccccc3)nc3ncccn23)cc1	.
O=C1NS(=O)(=O)c2ccc(Cl)cc2Sc2ccccc21	.
CCOC(=O)C1=C(C)NC2=C(C(=O)c3ccccc32)C1c1ccccc1 (stereo not drawn)	.
Cc1cc2c(cc1Br)NC(=O)C21C(C#N)=C(N)Oc2n[nH]c(C)c21 (stereo not drawn)	.
CN(C)c1ccc(C=C2C(=O)N(c3ccccc3)C(=O)N(c3ccccc3)C2=O)cc1	.
COC(=O)c1cnc(Sc2n[nH]c(=O)n2C2CCCCC2)c([N+](=O)[O-])c1	.
SMILES	Dicer inh
Cc1ccc(C2=NN3C(C2)c2cc(Br)ccc2OC3c2ccncc2)s1 (stereo not drawn)	4.32
COc1ccc(Br)c(OC)c1C(=O)NC(=O)Nc1c(F)cccc1F	.
CCCc1nnc(NC(=O)C(CC)Sc2nnc3c4ccccc4n(C)c3n2)s1 (stereo not drawn)	3.1
COC(=O)c1cc(=O)n(-c2cc(C(F)(F)F)cc(C(F)(F)F)c2)[nH]1	.
CCCN1C(=O)C(O)(CC(=O)c2cccnc2)c2cc(Br)ccc21 (stereo not drawn)	.
CCC(C)C(NC(=O)OC(C)(C)C)C(=O)NCc1ccccc1 (stereo not drawn)	.
CNC(=O)N(CCS(=O)(=O)c1ccc(Cl)cc1)Cc1cccs1	.
CC1CCC(N2CCN(C(=O)c3ccco3)CC2)CC1 (stereo not drawn)	.
Cn1c(CN2CCN(c3ccc(Cl)cc3)CC2)nc2ccccc21	6.1
COc1nc(N)nc(N)c1S(=O)(=O)c1ccccc1	.

Bioassay records deposited in PubChem BioAssay by Center for Chemical Genomics, University of Michigan.
